{
  "source": "PubChem BioAssay (NCI)",
  "note": "Compounds without any hit were thinned out: in the full panel of roughly 83,000, 20% have a hit.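 Compound tested at a single concentration for 48 hours in 96-well plates; a percent growth value below 10 was scored as active.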 Calls of active or inactive are those of the source.",
  "data": [
    {"system": "COLO 205 colon", "test": "NCI-60 one-dose screen, 48 h (100 = growth as untreated, 0 = no growth, -100 = all killed)", "settings": "10 µM unless noted", "values": [
      {"smiles": "COc1ccc(S(=O)(=O)N2CCN(c3cc4c(cc3F)c(=O)c(C(=O)O)cn4C3CC3)CC2)c(OC)c1", "growth": "105% (inactive)"},
      {"smiles": "CCC(C)NCC(=O)O", "note": "(stereo not drawn)", "growth": "107% (inactive)"},
      {"smiles": "O=C(O)Cc1ccc2c(c1)Cc1cccnc1O2", "growth": "111% (inactive)"},
      {"smiles": "COc1cc(Cn2c(SCC(=O)Nc3ccc(Cl)cc3)nc3ccccc3c2=O)cc(OC)c1OC", "growth": "92.9% (inactive)"},
      {"smiles": "CC(C)(C)OC(=O)N[C@@H](Cc1ccccc1)C(=O)N(Cc1ccccc1)C1(C(=O)NCc2ccccc2)CCN(Cc2ccccc2)CC1", "growth": "16.3% (inactive)"},
      {"smiles": "COC(=O)C(CC(=O)c1ccc(-c2ccccc2)cc1)c1ccccc1", "note": "(stereo not drawn)", "growth": "36.7% (inactive)"},
      {"smiles": "C=C1C(=O)O[C@H]2[C@H]1CC/C(Cn1cc(-c3ccccc3C(F)(F)F)nn1)=C\\CC[C@@]1(C)O[C@@H]21", "growth": "-78.8% (active)"},
      {"smiles": "O=C(O)C(=Cc1c2ccccc2cc2ccccc12)C(=O)O", "growth": "113% (inactive)"},
      {"smiles": "CN(C)c1nc(N)c(N=O)c(N)n1", "growth": "127% (inactive)"},
      {"smiles": "CCCCCCC[C@@H](O)CC(=O)N[C@H](CCCCN)C(=O)N[C@H](Cc1c[nH]c2ccccc12)C(=O)NC(CCCCN)C(=O)N[C@H](CC(C)C)C(=O)N[C@H](Cc1ccccc1)C(=O)N[C@H](CCCCN)C(=O)N[C@H](CCCCN)C(=O)N[C@H](CC(C)C)C(=O)N1CCCC1C(=O)N[C@H](CCCCN)C(=O)N[C@H](Cc1ccccc1)C(=O)N[C@H](CC(C)C)C(=O)N[C@H](Cc1c[nH]cn1)C(=O)N[C@H](CC(C)C)C(=O)N[C@H](C)C(=O)N[C@H](CCCCN)C(=O)N[C@H](CCCCN)C(=O)N[C@H](Cc1ccccc1)C(=O)O", "note": "(stereo partly drawn)", "growth": "-47.6% (active)"},
      {"smiles": "O=S(=O)(NCCCNc1cc(-c2cn(-c3ccccc3)nc2-c2cccc(O)c2)ccn1)c1cccc2ccccc12", "growth": "-65.5% (active)"},
      {"smiles": "O=C(NCCCN1CCN(CCCNC(=O)C2CCCCC2)CC1)C1CCCCC1", "growth": "104% (inactive)"},
      {"smiles": "CCN(Cc1ccc(CN(CC)C(=O)C(Cl)(Cl)Cl)cc1)C(=O)C(Cl)(Cl)Cl", "growth": "95.7% (inactive)"},
      {"smiles": "CCOC(=O)CC(C#N)(CC(=O)OCC)C(=O)OCC", "growth": "116% (inactive)"},
      {"smiles": "COc1ncc(-c2ccc3ncnc(Nc4cccc(Cl)c4)c3c2)cc1NS(=O)(=O)C1CC1", "growth": "31.4% (inactive)"},
      {"smiles": "Cc1cc(C)c(S(=O)(=O)N2CCN(c3cc4c(cc3F)c(=O)c(C(=O)O)cn4C3CC3)CC2)c(C)c1", "growth": "57.6% (inactive)"},
      {"smiles": "COc1ccc(/C=C/C(=O)OCC(=O)NNC(=O)c2ccccc2)cc1OC", "growth": "118% (inactive)"},
      {"smiles": "O=C1c2ccccc2C(=O)c2c1oc1oc3c(c(=O)c21)c(=O)n(-c1ccccc1)c1ccccc31", "growth": "92.7% (inactive)"},
      {"smiles": "O=C(Nc1ccc(Cl)cc1)c1cc(-c2ccc(F)cc2)c2sc(=O)[nH]c2n1", "growth": "8.8% (active)"},
      {"smiles": "CC(C)(C)c1ccc(S(=O)(=O)Oc2ccc3c4c(c(=O)oc3c2)CCCCC4)cc1", "growth": "37.4% (inactive)"},
      {"smiles": "CCN(CC)CCSc1c2ccc(Cl)cc2nc2ccc(OC)cc12", "growth": "26.8% (inactive)"},
      {"smiles": "Cc1ccc(OCCn2c(C)nn(-c3ccc(Cl)cc3)c2=O)cc1", "growth": "115% (inactive)"},
      {"smiles": "O=C(CN1CCN(c2cc3c(cc2F)c(=O)c(C(=O)O)cn3C2CC2)CC1)Nc1ccc(C(=O)/C=C/c2ccc(Cl)cc2)cc1", "growth": "112% (inactive)"},
      {"smiles": "CCC(c1ccc(OC)cc1)C(CC)c1ccc(OCC[N+](C)(C)C)cc1", "note": "(stereo not drawn)", "growth": "-74.7% (active)"},
      {"smiles": "O=C(C[N+](=O)[O-])c1ccc(Cl)cc1", "growth": "116% (inactive)"},
      {"smiles": "O=C(CCC(=O)OC1CCCC1)OC1CCCC1", "growth": "116% (inactive)"},
      {"smiles": "CCOC(=O)c1ccccc1NC(c1ccccc1)c1ccc2cccnc2c1O", "note": "(stereo not drawn)", "growth": "16.3% (inactive)"},
      {"smiles": "C/C(=C\\c1csc(C)n1)[C@@H]1C[C@@H]2O[C@]2(C)CCC[C@H](C)[C@H](O)[C@@H](C)C(=O)C(C)(C)[C@@H](O)CC(=O)N1", "growth": "-62.5% (active)"},
      {"smiles": "COc1ccc(C2CC(c3cccs3)=NN2c2ccc(S(=O)(=O)NC(=O)Nc3ccc(C)cc3)cc2)cc1", "note": "(stereo not drawn)", "growth": "-54.6% (active)"},
      {"smiles": "CCSc1nnc(NC(=O)COc2ccc(Cl)cc2C)s1", "growth": "93.9% (inactive)"},
      {"smiles": "COc1cc(CNC(=O)CSc2nc3ccccc3c(=O)n2Cc2cc(OC)c(OC)c(OC)c2)cc(OC)c1OC", "growth": "105% (inactive)"},
      {"smiles": "COc1ccc(NC(=S)/N=c2\\oc3c(OC)cccc3cc2-c2cc3ccccc3[nH]2)cc1", "growth": "101% (inactive)"},
      {"smiles": "COc1ccc(C2=CC(c3ccc(Oc4ccnc5cc(Cl)ccc45)c(OC)c3)c3c(nc(OC)[nH]c3=O)N2)cc1", "note": "(stereo not drawn)", "growth": "102% (inactive)"}
    ]}
  ]
}
